In the library only some 0.88% were active in any assay of this set; here they are far more common.
GCN5L2 inh: qHTS Assay for Inhibitors of GCN5L2. Potency, µM (doses to about 58.9 µM), most hits filed as inhibitors. actives 0.21% (n = 390,000). GCN5L2 HAT assay, ThioGlo1 CoA-SH fluorescence
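ThioGlo1-coupled HAT assay: 20nM GCN5L2, 70uM acetyl-CoA, 75uM H3(1-25) peptide, pH 7.5. Fluorescence read at 340/540nm at start and after 20 min at room temperature.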
BLM helicase inh: qHTS Assay for Inhibitors of Bloom's syndrome helicase (BLM); RecQ-like DNA helicase BLM (Homo sapiens), P54132; recombinant BLM DNA unwinding, fluorescence dequenching; Potency, µM (titrated, usually from 56.1 µM), actives largely listed as inhibitors; actives 0.2% (n = 350,000); AID 2528, 2010; note: nearly all actives have a fitted effect of over 35% in size
ERG Ets-DNA blk: qHTS for Small Molecule Inhibitors of the ERG Ets/DNA interaction | Transcriptional regulator ERG (Homo sapiens), P11308 | fluorescence polarization, His-ERG Ets domain / labelled DNA | Potency, µM (doses to about 76.9 µM), most hits filed as inhibitors | actives 0.028% (n = 370,000); active = well fitted inhibition curve with a large enough effect in the polarisation, with a control signal flat; inconclusive = small, poorly fitted or top-dose-only effect, or effect the other way, or a change in a side signal; inactive = no such curve, though single readings can be large or run the other way; the % refers to the polarisation;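 note: polarization taken with two DNA probes labelled with fluorescein and Texas red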
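His-tagged ERG Ets domain (1 uM in the protein solution; 300mM KCl, 50mM Tris-HCl, 1mM EDTA, 1mM DTT, pH 7.5) received compound, then a probe mix of 5 nM fluorescein-DNA and 100nM Texas-615-DNA. Fluorescence polarization was read for both dyes.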
WRN inhibitor: qHTS for Inhibitors of WRN Helicase; Potency, µM (top dose mostly 114 µM), usual class: inhibitors; Bifunctional 3'-5' exonuclease/ATP-dependent helicase WRN (Homo sapiens), Q14191; WRN helicase unwinding, fluorescent forked duplex, kinetic; actives 0.46% (n = 360,000); note: nearly all actives have a fitted effect of over 55% in size
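Kinetic red-fluorescence monitoring (525/598 nm) tracks WRN helicase activity after 100 nM fluorophore-quencher forked duplex and 2 mM ATP are added to 20 nM enzyme pretreated 15 min at room temperature with compound.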
RECQ1 inh: qHTS Assay for Inhibitors of RecQ-Like Dna Helicase 1 (RECQ1). ATP-dependent DNA helicase Q1 (Homo sapiens), P46063. RECQ1 DNA unwinding, red fluorescence kinetic read. Potency, µM (top dose mostly 57.3 µM), most hits filed as inhibitors. actives 0.54% (n = 240,000); note: nearly all actives have a fitted effect of over 30% in size
Target sequence (P46063 whole entry, looked up): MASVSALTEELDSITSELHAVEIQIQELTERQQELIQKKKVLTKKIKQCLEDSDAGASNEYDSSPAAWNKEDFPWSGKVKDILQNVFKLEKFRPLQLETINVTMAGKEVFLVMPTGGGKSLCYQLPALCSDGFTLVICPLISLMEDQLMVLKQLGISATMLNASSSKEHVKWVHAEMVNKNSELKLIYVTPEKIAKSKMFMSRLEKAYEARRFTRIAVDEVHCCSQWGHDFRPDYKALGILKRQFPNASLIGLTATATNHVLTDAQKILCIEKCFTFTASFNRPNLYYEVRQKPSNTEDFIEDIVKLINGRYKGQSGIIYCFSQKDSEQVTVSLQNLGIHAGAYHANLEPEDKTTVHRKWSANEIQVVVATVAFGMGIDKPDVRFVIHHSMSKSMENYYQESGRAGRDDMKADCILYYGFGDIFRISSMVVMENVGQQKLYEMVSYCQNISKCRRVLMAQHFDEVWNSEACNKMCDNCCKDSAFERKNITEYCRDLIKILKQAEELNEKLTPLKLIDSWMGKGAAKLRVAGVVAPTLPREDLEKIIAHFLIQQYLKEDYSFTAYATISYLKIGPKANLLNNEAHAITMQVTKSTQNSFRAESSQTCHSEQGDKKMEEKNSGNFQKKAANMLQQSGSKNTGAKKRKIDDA
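50 nM RECQ1T1 preincubated 15 min with compound in Tris pH 8.0 buffer with MgCl2, DTT, Tween-20 and 2.5 ug/ml poly(dI-dC); started with 200 nM TAMRA/BHQ-2 forked duplex and 2 mM ATP. Unwinding read as fluorescence (525/598 nm), two reads 2 h apart.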
APE1 inh-1: qHTS Assay for Inhibitors of the Human Apurinic/apyrimidinic Endonuclease 1 (APE1) | DNA repair nuclease/redox regulator APEX1 (Homo sapiens), P27695 | recombinant APE1, TAMRA/BHQ-2 abasic DNA cleavage fluorescence | Potency, µM (top dose mostly 65.8 µM), actives largely listed as inhibitors | actives 0.35% (n = 350,000); note: nearly all actives have a fitted effect of over 55% in size
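Activity was derived from the fluorescence gain between first and third kinetic reads (60 s intervals, ex 525/em 598 nm) after 50 nM THF-abasic TAMRA/BHQ-2 duplex was added to 0.75 nM APE1 preincubated 15 min with compound.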
DNA dye displace: Counterscreen for APE1 Inhibitors: Fluorescent Dye Displacement Assay | shares compounds with APE1 inh-1 | DNA fluorescent dye displacement counterscreen, fluorescence | Potency, µM (series often up to 28.5 µM), usual class: inhibitors | actives 7% (n = 480) | AID 2564, 2010;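 note: loss of thiazole orange fluorescence as the dye is displaced from duplex DNA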
Endo IV inh: Counterscreen for APE1 Inhibitors: qHTS Assay for Inhibitors of Endonuclease IV; shares compounds with APE1 inh-1; E. coli Endo IV, fluorogenic AP-site DNA cleavage; Potency, µM (series often up to 27.1 µM), hits mostly inhibitors; actives 4% (n = 560)
APE1 inh-2: Confirmation qHTS Assay for Inhibitors of the Human Apurinic/apyrimidinic Endonuclease 1 (APE1); AID 2572, 2010; actives 44% (n = 750); shares compounds with APE1 inh-1; purified APE1, fluorogenic abasic-site DNA cleavage; Potency, µM (doses to about 57.1 µM), usual class: inhibitors; note: nearly all actives have a fitted effect of over 30% in size
APE1 FP inh: qHTS FP-Based Assay for Inhibitors of the Human Apurinic/apyrimidinic Endonuclease 1 (APE1); actives 7% (n = 480); AID 2573, 2010; Potency, µM (highest dose often 28.5 µM), hits mostly inhibitors; shares compounds with APE1 inh-1; APE1 binding to TAMRA-labelled double-stranded DNA, fluorescence polarization displacement
Numbers stand for hits; . = inactive; ? = inconclusive; / = not tested or not shown; [ ] = another dose, or the depositor's remark. Unless noted, calls come from the whole dose curve; as a rule, active = well fitted curve in the direction sought with a large enough effect; inconclusive = small, poorly fitted or top-dose-only effect, or another doubt; inactive = no such curve, though single readings can be large; an effect the other way counts as inactive or inconclusive.

SMILES	GCN5L2 inh	BLM helicase inh	ERG Ets-DNA blk	WRN inhibitor	RECQ1 inh	APE1 inh-1	others
Nc1ccc([N+](=O)[O-])cc1O	/	/	/	/	.	.
CN(C)c1ccc(C=C2C(=O)NC(=O)NC2=O)cc1	/	/	.	.	/	/
Cc1ccc(C=C2C(Cl)=C(Cl)C(Cl)=C2Cl)cc1	.	.	.	45µM	10µM	16µM
CCOC(=O)C1CCN(/C=C2/C(=O)NC(=O)N(Cc3ccco3)C2=O)CC1	.	.	.	?	?	14.1µM	DNA dye displace=.;Endo IV inh=.;APE1 inh-2=3.16µM;APE1 FP inh=?
CN1CCN2c3ccc(N)cc3CC3(C(=O)NC(=O)NC3=O)C2C1 (centres undefined)	.	.	.	?	.	?	APE1 inh-2=?
C=CCN1C(=O)NC(=O)/C(=C/c2ccc(OC)c(COc3ccc(NC(C)=O)cc3)c2)C1=O	.	.	.	45µM	.	.
O=C1NC(=O)N(Cc2ccccc2Cl)C(=O)/C1=C/c1cccs1	.	.	.	?	.	.
Cc1[nH]ccc2c1[nH]c1cc(=O)ccc12	?	.	?	.	.	?
CC(C)c1ccc(N2C(=O)NC(=O)/C(=C/c3cnc(-c4ccccc4)nc3)C2=O)cc1	.	.	.	50µM	.	.
O=[N+]([O-])/N=C1\NCCN1Cc1ccc(Cl)nc1	/	/	/	/	/	.
N#CC(C#N)=Cc1ccc([N+](=O)[O-])c(O)c1	/	.	/	/	?	.
O=c1oc2ccccc2c(O)c1C(c1ccc([N+](=O)[O-])cc1)c1c(O)c2ccccc2oc1=O	22µM	.	.	?	?	?
CN(N=O)c1cc(O)ccc1O	?	/	/	/	1.58µM	1.41µM	Endo IV inh=.;APE1 inh-2=?
O=C1NC(=O)N(c2ccccc2)C(=O)/C1=C/C=C/c1ccco1	.	.	.	?	?	?
CC(c1ccccc1)n1cncc1C(=O)O (centres undefined)	.	.	.	.	.	?	APE1 inh-2=.
Cc1ccc(-n2c(C)cc(/C=C3/C(=O)NC(=O)N(Cc4ccco4)C3=O)c2C)cc1	.	.	.	.[11.6 µM]	?	?
CSc1ncc(/C=C2/C(=O)NC(=O)N(C)C2=O)cn1	.	.	.	?	?	.
ClCCCCl	/	/	/	/	.	.
CCOP(=S)(OCC)Oc1ncn(-c2ccccc2)n1	.	.	/	/	.	.
COc1ccccc1N1CCN(C(=O)CCC(=O)Nc2nnc(CC(C)C)s2)CC1	.	.	.	.	/	.
O=C1c2ccccc2C(=O)N1SC1CCCCC1	.	.	.	50µM	.	.
Cc1cc(/C=C2\C(=O)NC(=O)N(Cc3ccco3)C2=O)c(C)n1-c1ccc(C(=O)O)cc1	.	.	.	?	.	14.1µM	DNA dye displace=.;Endo IV inh=.;APE1 inh-2=?;APE1 FP inh=.
Cc1cccc(NC(=O)Cn2cc(C(=O)C3CC3)c3ccccc32)c1C	.	.	.	?	/	.
c1nc[n]([Sn]([CH]2CCCCC2)([CH]2CCCCC2)[CH]2CCCCC2)n1	.	.	/	/	.	.
COc1cc2c(cc1O)CC1c3c(cc(O)c(OC)c3-2)CCN1C (centres undefined)	.	.	.	.[11.6 µM]	.	?
SMILES	GCN5L2 inh	BLM helicase inh	ERG Ets-DNA blk	WRN inhibitor	RECQ1 inh	APE1 inh-1	others
CCOC(=O)c1c(NS(=O)(=O)c2ccccc2)n(CCCOC)c2nc3ccccc3nc12	22.4µM	5.62µM	.	.	.	?
O=c1cc(-c2ccc(O)c(O)c2)oc2c(C3O[C@H](CO)[C@@H](O)[C@H](O)[C@H]3O)c(O)cc(O)c12 (some centres undefined)	.	.	.	.	.	0.891µM	DNA dye displace=?;Endo IV inh=.;APE1 inh-2=?;APE1 FP inh=.
Cc1cc(/C=C2\C(=O)NC(=O)N(Cc3ccccc3Cl)C2=O)c(C)n1-c1ccc(C(=O)O)cc1	.	.	.	56.2µM	?	11.2µM	DNA dye displace=.;Endo IV inh=.;APE1 inh-2=12.6µM;APE1 FP inh=?
Cc1ccc(N2C(=O)NC(=O)/C(=C\C=C\c3ccco3)C2=O)cc1	.	.	.	?	?	?
Nc1nc(/C(=C/CC(=O)O)C(=O)NC2C(=O)N3C(C(=O)O)=CCSC23)cs1 (centres undefined)	.	.	/	/	.	/	DNA dye displace=.;Endo IV inh=.;APE1 inh-2=?;APE1 FP inh=.
Cc1cc2cc(CNC(=O)Nc3ccc(Cl)c(Cl)c3)ccc2n1C	.	.	.	.	.	?
O=C(O)c1ccc2[nH]cc(CCCCN3CC=C(c4ccccc4)CC3)c2c1	.	.	/	/	.	?	DNA dye displace=.;Endo IV inh=.;APE1 inh-2=?;APE1 FP inh=.
COC1=CC(=O)O[C@H](/C=C/c2ccc3c(c2)OCO3)C1	.	.	/	/	.	.
Cc1onc(-c2ccccc2Cl)c1C(=O)NCc1ccc2c(c1)cc(C)n2C	.	.	25µM	?	.	.
Cc1cccc(N2C(=O)NC(=O)/C(=C\c3cccn3-c3ccc(Cl)cc3)C2=O)c1	.	.	.	?	31.6µM	.
COc1cc(/C=C2\C(=O)NC(=O)N(c3ccccc3)C2=O)c([N+](=O)[O-])cc1OC	.	.	.	?	.	.
CSc1ccccc1NC(=O)CN(C)CC(=O)c1[nH]c(C)c(C(C)=O)c1C	.	/	.	?	/	.
COc1ccc(/C=C2/C(=O)NC(=O)N(Cc3ccco3)C2=O)cc1	?	.	/	/	.	.
